Experimental data: PubChem BioAssay AID1835 (Johns Hopkins Ion Channel Center, 2009)
About 750 (31%) of roughly 2,400 compounds were called active. The list shows a part of the results. Values without a mark were called inactive.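 Rule for the calls: active = median signal gain over dofetilide-blocked control wells reaching their mean plus 3 SD, so readout 1 at least 0; inactive = the rest.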

molecular target: Voltage-gated inwardly rectifying potassium channel KCNH2 (Homo sapiens) (UniProt Q12809); test: modulators restoring hERG flux under dofetilide – cell-based, thallium flux, duplicate retest, dofetilide IC70, confirmation (AID 1835); conditions: hERG cell line, FluxOR thallium flux, dofetilide-blocked; at 10 µM; stronger effect = higher value
Sequence (Q12809 whole entry, looked up): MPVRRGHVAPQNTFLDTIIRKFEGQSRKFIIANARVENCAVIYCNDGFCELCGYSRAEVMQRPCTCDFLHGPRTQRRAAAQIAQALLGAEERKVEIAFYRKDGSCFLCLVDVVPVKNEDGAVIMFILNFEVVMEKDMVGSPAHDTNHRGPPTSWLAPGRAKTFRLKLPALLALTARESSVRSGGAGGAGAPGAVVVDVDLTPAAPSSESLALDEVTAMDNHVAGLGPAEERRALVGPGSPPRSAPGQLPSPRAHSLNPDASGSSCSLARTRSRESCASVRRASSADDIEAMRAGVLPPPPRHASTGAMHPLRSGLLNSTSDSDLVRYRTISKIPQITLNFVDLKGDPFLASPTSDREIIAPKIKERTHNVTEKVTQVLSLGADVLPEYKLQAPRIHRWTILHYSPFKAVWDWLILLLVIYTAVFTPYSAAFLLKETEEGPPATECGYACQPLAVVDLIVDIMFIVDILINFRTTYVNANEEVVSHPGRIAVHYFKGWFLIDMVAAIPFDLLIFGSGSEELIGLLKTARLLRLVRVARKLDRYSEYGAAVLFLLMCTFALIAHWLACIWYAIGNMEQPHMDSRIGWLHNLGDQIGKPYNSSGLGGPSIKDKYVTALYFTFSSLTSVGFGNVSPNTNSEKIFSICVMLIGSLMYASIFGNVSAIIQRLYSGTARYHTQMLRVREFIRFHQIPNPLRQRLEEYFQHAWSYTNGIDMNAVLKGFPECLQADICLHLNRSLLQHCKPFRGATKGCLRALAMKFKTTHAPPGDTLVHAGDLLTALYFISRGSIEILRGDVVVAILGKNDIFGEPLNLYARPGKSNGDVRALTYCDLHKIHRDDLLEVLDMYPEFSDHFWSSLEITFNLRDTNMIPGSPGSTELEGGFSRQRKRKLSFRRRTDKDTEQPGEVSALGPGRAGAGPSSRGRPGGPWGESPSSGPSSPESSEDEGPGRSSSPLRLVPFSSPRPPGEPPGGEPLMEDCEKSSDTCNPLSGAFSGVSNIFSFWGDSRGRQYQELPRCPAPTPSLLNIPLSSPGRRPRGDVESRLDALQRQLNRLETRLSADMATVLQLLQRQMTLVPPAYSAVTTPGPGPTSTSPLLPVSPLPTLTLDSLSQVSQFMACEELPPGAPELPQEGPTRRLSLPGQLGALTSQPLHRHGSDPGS

| Compound | activity increase over dofetilide control, less the hit threshold |
| --- | --- |
| CCc1ccc(/C=c2\s/c(=C\C(=O)C(C)(C)C)[nH]c2=O)cc1 | -6% |
| O=c1c2ccc(Cl)cc2[nH]c(=S)n1CCC1=CCCCC1 | 42% (active) |
| CCOC(=O)CN1N=C(/C=C/c2ccc(OC)cc2)CCC1=O | -25% |
| Cc1cc(OCc2ccc(C(=O)Nc3ccc(C(=O)O)cc3)o2)ccc1Cl | -22% |
| Cc1sc2ncnc(SCC(=O)NC(=O)c3cccn3C)c2c1C | 2% (active) |
| COc1ccc(CNC(=O)C(=O)c2cn(CC(=O)N3CCCC3)c3ccccc23)cc1 | -21% |
| Cc1nn(-c2ccccc2)c(C)c1S(=O)(=O)O | -6% |
| CCOC(=O)N/N=C\c1ccc(-c2cc(Cl)ccc2Cl)o1 | -2% |
| C=CCN(c1ccc(Cl)cc1)S(=O)(=O)c1cccc(C(=O)O)c1 | 6% (active) |
| CCOC(=O)c1c(C=O)c(C)n(Cc2ccccc2)c1C | -5% |
| CCCCC1(O)CC(C(F)(F)F)=NN1C(=O)COc1ccccc1 (stereo not drawn) | 4% (active) |
| CC(NC(=O)c1ccc(Br)cc1)c1ccc2c(c1)CCCC2 (stereo not drawn) | 12% (active) |
| CC1CCc2c(sc(NS(=O)(=O)c3ccccc3)c2C(=O)OC(C)C)C1 (stereo not drawn) | 7% (active) |
| Cc1nc2cc3sc(C)nc3cc2s1 | -8% |
| C=CCSc1nc2sc3c(c2c(=O)n1CC)CCc1ccccc1-3 | -4% |
| S=c1[nH]cnc2scc(-c3ccc(Br)cc3)c12 | 33% (active) |
| O=C(NCc1cccnc1)Nc1ccc2c(c1)OCO2 | -19% |
| S=c1nc(-c2ccc(Br)cc2)[nH]c2ccccc12 | 50% (active) |
| CSc1nc(-c2ccco2)cc(C(F)(F)F)c1C#N | -17% |

| Compound | activity increase over dofetilide control, less the hit threshold |
| --- | --- |
| CN(C)S(=O)(=O)c1cccc(C(=O)Nc2cccnc2)c1 | -6% |
| COc1ccc(C(=O)CC(=O)C(=O)Nc2ccc(C)c(Cl)c2)cc1 | 0% |
| CCOC(=O)c1sc(NN=C(C(=O)OC)C(=O)OC)c(C(=O)OCC)c1C | 19% (active) |
| NC(=O)[C@@H]1CCCN1Cc1nc(Cc2ccccc2Cl)no1 | -15% |
| C/C(=N\NC(=O)c1ccoc1C)c1cccc2ccccc12 | -13% |
| O=C(N/N=C/c1ccc(OC(F)F)cc1)C1=COCCO1 | -8% |
| COc1ccc(C(=O)NC2CC3CCCC(C2)N3Cc2ccccc2)cc1 (stereo not drawn) | -11% |
| Cc1nnc(SCC2=C(C(=O)O)N3C(=O)C(NC(=O)Cn4nc(C(F)F)cc4C)C3SC2)s1 (stereo not drawn) | -5% |
| COc1cccc(-c2cc(C(F)(F)F)nc(N3CCCCC3)n2)c1 | -17% |
| COc1ccc(S(=O)(=O)c2snnc2C)cc1 | -2% |
| COc1cc(CNn2nnnc2N)ccc1OCC(=O)NC(C)(C)C | -15% |
| O=C(Nc1nnc(-c2ccc3c(c2)CCCC3)o1)C1COc2ccccc2O1 (stereo not drawn) | -12% |
| CC(C)(C)n1nnnc1C(c1cc2cc3c(cc2[nH]c1=O)OCCO3)N1CCSCC1 (stereo not drawn) | -11% |
| Cc1cccc2nc(-c3cccnc3)c(NCCC(C)C)n12 | -70% |
| NC(=O)CC1NC(=O)c2ccccc21 (stereo not drawn) | -10% |
| COc1cccc(C(=O)NNC(=O)C(=O)Nc2ccc(OC)cc2OC)c1 | 19% (active) |
| CC(C)(C)c1ccccc1NC(=S)NC1CCCC1 | -7% |
| CCOc1ccc(C(=O)N/N=C/c2cc([N+](=O)[O-])cs2)cc1 | 0% |
| O=C(COc1ccc(Cl)cc1Cl)NC(=S)N1CCCc2ccccc21 | 21% (active) |
